The text below walks through data of PubChem BioAssay AID1347146 (National Center for Advancing Translational Sciences (NCATS), 2019).

Each structure is given as a SMILES string. “And” between values parts separate entries of the source, which are not always exact repeats. Identical values can stand only once. Records with an inconclusive call do not appear. The source made the active and inactive calls. The call rests on the fitted dose curve; in most records, active means well fitted inhibition curve with a large enough effect; inconclusive means small, poorly fitted or top-dose-only effect; inactive means no such curve, though single readings can be large or run the other way.
Potency means the concentration at half of the fitted maximal effect.

Sequence of Nicotinamide N-methyltransferase (Homo sapiens) (P40261 whole entry, looked up): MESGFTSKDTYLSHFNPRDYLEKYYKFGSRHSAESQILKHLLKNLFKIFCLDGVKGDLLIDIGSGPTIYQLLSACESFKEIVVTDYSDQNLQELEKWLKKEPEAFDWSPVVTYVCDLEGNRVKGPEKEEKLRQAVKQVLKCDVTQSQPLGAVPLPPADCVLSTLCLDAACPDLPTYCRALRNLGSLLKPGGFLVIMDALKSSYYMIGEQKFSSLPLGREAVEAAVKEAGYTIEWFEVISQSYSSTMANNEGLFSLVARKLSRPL

This assay addresses Nicotinamide N-methyltransferase (Homo sapiens) (UniProt P40261). Kind of assay: qHTS Assay for Inhibitors of N-terminal methyltransferase 1 (NTMT1): NNMT MTaseGlo counterscreen assay.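 On activity change, negative = inhibition: plate controls were DMSO without inhibitor for no effect and no-enzyme control for full effect.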 The following applies: NNMT enzyme, MTase-Glo luminescence counterscreen; series mostly up to 57.1 µM; activity change, negative = inhibition: at the top concentration. The method in brief: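 Luminescent MTase-Glo read-out of SAH from nicotinamide methylation: 1 µM nicotinamide, 100 µM SAM, 125 nM NNMT, 30 min RT after ~15 min compound preincubation. Values normalized to no-enzyme/DMSO controls, Hill-fitted.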
A general note: Quantitative high-throughput screening tests each substance at several concentrations.
On to `CSc1ccc(C(=O)c2[nH]c(=O)[nH]c2C)cc1`, for which the “activity change, negative = inhibition” value is -13.4% (inactive).

Take `CC(C)NC[C@@H](O)c1ccc(O)c(O)c1`: the “activity change, negative = inhibition” value was -5.82% (inactive).

Turning to `COC(=O)[C@@H]1[C@H]2C[C@H]3c4[nH]c5ccccc5c4CCN3C[C@@H]2CC[C@@H]1O`, the “activity change, negative = inhibition” value is -4.61% (inactive).

Regarding `CSc1nc(N)c2ncn([C@@H]3O[C@H](COP(=O)(O)OP(=O)(O)OP(=O)(O)O)[C@@H](O)[C@H]3O)c2n1`, the “activity change, negative = inhibition” value is -12.5% (inactive).

`CNC(=O)c1cnn(-c2nc(N)c3ncn([C@@H]4O[C@H](CO)[C@@H](O)[C@H]4O)c3n2)c1`: the “activity change, negative = inhibition” value was -9.86% (inactive).

Turning to `O=C(O)Cc1ccc(O)c(O)c1`, the “activity change, negative = inhibition” value is -4.93% (inactive).

Regarding `Nc1ncnc2c1ncn2[C@@H]1O[C@H](COP(=O)(O)OP(=O)(O)OC[C@H]2OC(O)[C@H](O)[C@@H]2O)[C@@H](O)[C@H]1O` (stereo partly drawn), the “activity change, negative = inhibition” value was 326% (inactive).

Regarding `O=C1Nc2ccc(I)cc2/C1=C/c1cc(Br)c(O)c(Br)c1`, the Potency is 25.1 µM (active).

Regarding `O=C1Cc2c([nH]c3ccc(Br)cc23)-c2ccccc2N1`, the “activity change, negative = inhibition” value is -5.93% (inactive).

In the case of `NS(=O)(=O)c1cccc2c1c([N+](=O)[O-])cc1nc(O)c(O)nc12`, the “activity change, negative = inhibition” value was -10% (inactive).

For the compound `CCC(=O)c1ccc2c(c1)N(CCCN(C)C)c1ccccc1S2`, the “activity change, negative = inhibition” value is -10.4% (inactive).

On to `CCCCNc1ccc(C(=O)OCCN(C)C)cc1`, for which the “activity change, negative = inhibition” value was -6.3% (inactive).

As to `CCn1nc(C(=O)O)c(=O)c2cc3c(cc21)OCO3`, the “activity change, negative = inhibition” value is -3.83% (inactive).

Consider `OCCNc1ncnc2c1ncn2[C@@H]1O[C@@H](CO)[C@H](O)[C@@H]1O`, for which the “activity change, negative = inhibition” value was 31.2% (inactive).

`Nc1ncnc2c1[nH]c(=S)n2C1OC(CO)C(O)C1O` (stereo not drawn): the “activity change, negative = inhibition” value was 25.9% (inactive).

For `Oc1ccccc1O`, the “activity change, negative = inhibition” value is 17.2% (inactive).

In the case of `C=Cc1c(C)c2cc3[nH]c(cc4nc(cc5nc(cc1[nH]2)C(C)=C5CCC(=O)O)C(CCC(=O)O)=C4C)c(C)c3C=C`, the “activity change, negative = inhibition” value is -14.1% (inactive).

As for `CN(C)C(=O)/N=N/C(=O)N(C)C`, the “activity change, negative = inhibition” value is -12.6% (inactive).

Take `COc1cc2c(NC3CCN(C)CC3)cc(N3CCCCN(C)CC3)cc2cc1OCCOCCN(C)C`: the “activity change, negative = inhibition” value was -7.49% (inactive).

For `COc1cc2nc(N3CCCN(C)CC3)nc(NC3CCN(Cc4ccccc4)CC3)c2cc1OC`, the “activity change, negative = inhibition” value is -0.648% (inactive).

Consider `CCN(CC)C(C)CN1c2ccccc2Sc2ccccc21` (stereo not drawn), for which the “activity change, negative = inhibition” value is -2.39% (inactive).

On to `COc1cc2nc(N3CCCN(C)CC3)nc(N3CCN(C)CC3)c2cc1OC`, for which the “activity change, negative = inhibition” value is -10.6% (inactive).

Consider `CN(C)CCCC1(c2ccc(F)cc2)OCc2cc(C#N)ccc21` (stereo not drawn), for which the “activity change, negative = inhibition” value was -12.4% (inactive).

In the case of `CCC(CC)n1ccc2c(C(=O)NCc3c(C)cc(C)[nH]c3=O)cc(C#N)cc21`, the “activity change, negative = inhibition” value is -10.6% (inactive).

Take `COc1ccccc1N1CCN(CCN2C(=O)CC3(CCCC3)CC2=O)CC1`: the “activity change, negative = inhibition” value was -10.2% (inactive).

Take `CC/C(=C(\c1ccccc1)c1ccc(OCCN(C)C)cc1)c1ccccc1`: the Potency result was “inactive”.

For the compound `CCCCC#Cc1nc(NC)c2ncn([C@@H]3O[C@H](CO)[C@@H](O)[C@H]3O)c2n1`, the “activity change, negative = inhibition” value is -8.74% (inactive).

For `Nc1ncnc2c1ncn2[C@@H]1O[C@H](C(=O)N2CCN(CC(=O)Nc3cccc4c3CNC4=O)CC2)[C@@H](O)[C@H]1O`, the “activity change, negative = inhibition” value was -19.9% (inactive).

As for `CCCCCCCCCCCCCCCCCC(=O)OC(CC(=O)O)C[N+](C)(C)C` (stereo not drawn), the “activity change, negative = inhibition” value was -11.9% (inactive).

As to `C=CCN1CCc2cc(O)c(O)cc2[C@H](c2ccccc2)C1`, the “activity change, negative = inhibition” value is 46.9% (inactive).

`c1ccc(CN2CCC3(CCCc4ccccc43)CC2)cc1`: the “activity change, negative = inhibition” value is -10.1% (inactive).

As to `CN1Cc2sccc2C(c2ccc(O)c(O)c2)C1` (stereo not drawn), the “activity change, negative = inhibition” value is -7.5% (inactive).

`Cc1c(OCC(F)(F)F)ccnc1CS(=O)c1nc2ccccc2[nH]1` (stereo not drawn): the “activity change, negative = inhibition” value was -12.3% (inactive).

For the compound `Nc1nc(=S)c2ncn([C@@H]3O[C@H](CO)[C@@H](O)[C@H]3O)c2[nH]1`, the “activity change, negative = inhibition” value was -12.2% [at 38.3 µM] (inactive).

For `C[C@H](Cc1ccc(O)c(O)c1)[C@@H](C)Cc1ccc(O)c(O)c1`, the Potency was 22.4 µM (active) and 25.1 µM (active).

Take `O=c1[nH]c(=S)[nH]c(-c2ccccc2)c1Cc1c(O)ccc2ccccc12`: the “activity change, negative = inhibition” value is 95.8% (inactive).

`NC[C@@H]1O[C@H](c2ccccc2)Cc2c1ccc(O)c2O`: the “activity change, negative = inhibition” value is -10.6% (inactive).

Turning to `CN(C)CCCN1c2ccccc2Sc2ccc(Cl)cc21`, the “activity change, negative = inhibition” value is -18.9% (inactive).
